Results published in PubChem BioAssay (Tox21).
Records with an inconclusive call do not appear. Where a call stands in place of a potency, no number is given. A number with no mark means an inactive call. The source made the active and inactive calls. Unless noted, the call rests on the fitted dose curve; in most records, active means well fitted curve in the direction sought with a large enough effect in the repeat runs; inconclusive means weak or mixed curves; inactive means no such curve, though single readings can be large; an effect the other way counts as inactive or inconclusive.

Legend:
[1] = qHTS assay to identify small molecule agonists of the vitamin D receptor (VDR) signaling pathway - cell viability counter screen (AID 743224); further: nearly all actives have a fitted effect of over 50% in size; further: potency means the concentration at half of the fitted maximal effect; on activity change, negative = cytotoxicity: series mostly up to about 63 µM
Summary of the method: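 Counter screen for cytotoxicity: VDR-bla cells at 2,000 cells/well, 16 h compound exposure, then CellTiter-Glo luminescence after the beta-lactamase measurement.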

[2] = qHTS assay to identify small molecule agonists of the endoplasmic reticulum stress response signaling pathway - cell viability counter screen (AID 1159517; calls by dose curve; further: nearly all actives have a fitted effect of over 50% in size; further: potency means the concentration at half of the fitted maximal effect;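 on activity change, negative = cytotoxicity: HeLa cells carrying an ER stress response element beta-lactamase reporter; series mostly up to about 61 µM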)
Summary of the method: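 Cytotoxicity of test compounds toward ESRE-bla HeLa cells was assessed after 5 hr exposure. The luminescent CellTiter-Glo signal was measured 30 min after reagent addition.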

[3] = qHTS assay to identify small molecule antagonists of the retinoid-related orphan receptor gamma (ROR-gamma) signaling pathway - cell viability counter screen (AID 1159520); further: nearly all actives have a fitted effect of over 50% in size; further: potency means the concentration at half of the fitted maximal effect
Summary of the method: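 Tet-on ROR gamma CHO cells (1,000/well) were plated 4 hr, given compounds in DMSO for 2 hr at 37 C, then induced with 1 uM final doxycycline for 16 hr. Viability was read as ATP by CellTiter-Glo luminescence after 30 min.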

[4] = qHTS assay to identify small molecule agonists of the AP-1 signaling pathway - cell viability counter screen (AID 1159525; calls by dose curve; further: nearly all actives have a fitted effect of over 55% in size; further: potency means the concentration at half of the fitted maximal effect)
Summary of the method: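 Each titration point was normalised to DMSO and tetra n-octyl ammonium bromide controls. The read was Cell Titer Glo luminescence after 30 min at RT, following 5 h compound exposure of ME-180 AP-1-bla cells at 37 °C.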

[5] = qHTS assay to identify small molecule agonists of the RXR signaling pathway - cell viability counter screen (AID 1159529); further: nearly all actives have a fitted effect of over 50% in size; further: potency means the concentration at half of the fitted maximal effect; on activity change, negative = cytotoxicity: series mostly up to about 77 µM
Summary of the method: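 HEK 293T RXRa-bla cells, 2% CS-FBS; 5 h settle; cpd 16 h 37 C, 5% CO2; CellTiter-Glo 30 min RT, luminescence. Tetraoctyl ammonium bromide as positive control.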

[6] = qHTS assay to identify small molecule antagonists of the vitamin D receptor (VDR) signaling pathway - cell viability counter screen (AID 743225); further: nearly all actives have a fitted effect of over 50% in size; further: potency means the concentration at half of the fitted maximal effect
Summary of the method: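 Read-out: CellTiter-Glo luminescence measured 30 min after reagent addition at room temperature. Cells were VDR-bla HEK 293T exposed 16 h at 37C, 5% CO2, to compound with 3 nM final calcitriol agonist.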

[7] = biological target: Nuclear receptor ROR-gamma (Homo sapiens) (UniProt P51449); assay: qHTS assay to identify small molecule antagonists of the retinoid-related orphan receptor gamma (ROR-gamma) signaling pathway (AID 1159521; further: nearly all actives have a fitted effect of over 50% in size; further: potency means the concentration at half of the fitted maximal effect;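 on activity change, negative = inhibition: CHO cells with doxycycline inducible ROR-gamma driving an RORE luciferase reporter; top concentration of the series differs between compounds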)
Summary of the method: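 CHO Tet-on RORγ, RORE-luc reporter. Cpd 2 h pre-incubation, then dox hyclate 1 uM final, 16 h, 37 C/5% CO2. ONE-Glo luminescence; decrease = antagonist.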

[8] = qHTS assay to identify small molecule agonists of the AP-1 signaling pathway (AID 1159526; calls by dose curve)
[9] = biological target: Retinoic acid receptor RXR-alpha (Homo sapiens) (UniProt P19793); assay: qHTS assay to identify small molecule agonists of the RXR signaling pathway (AID 1159527; calls by dose curve; further: nearly all actives have a fitted effect of over 35% in size)
Summary of the method: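 Read-out: beta-lactamase FRET ratio (405 nm excitation, 460 and 530 nm emission) after 2 hr substrate loading at room temperature. Cells were RXR-alpha-UAS-bla HEK 293T treated with compounds for 16 hr in 2% charcoal-stripped FBS medium.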

Chain of Retinoic acid receptor RXR-alpha (Homo sapiens) (P19793 whole entry, looked up): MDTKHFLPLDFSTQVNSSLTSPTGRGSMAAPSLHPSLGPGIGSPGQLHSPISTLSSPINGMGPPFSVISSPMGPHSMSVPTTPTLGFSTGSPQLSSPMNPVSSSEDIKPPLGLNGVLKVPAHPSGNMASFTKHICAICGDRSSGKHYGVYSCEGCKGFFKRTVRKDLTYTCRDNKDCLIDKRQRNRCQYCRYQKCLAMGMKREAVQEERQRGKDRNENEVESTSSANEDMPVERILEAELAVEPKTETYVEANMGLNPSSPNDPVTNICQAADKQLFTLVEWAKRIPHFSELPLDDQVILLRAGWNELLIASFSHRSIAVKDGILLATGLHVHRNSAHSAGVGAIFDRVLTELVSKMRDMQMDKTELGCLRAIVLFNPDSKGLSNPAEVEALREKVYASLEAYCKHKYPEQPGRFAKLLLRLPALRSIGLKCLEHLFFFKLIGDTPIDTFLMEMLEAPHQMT

CCCCCCCCCCCCCOP(=O)(O)O
Potency [1]: inactive | Potency [2]: 30.9 µM (active) | Potency [3]: inactive | Potency [4]: inactive | Potency [5]: inactive

CC(C)(C)CC(C)(C)c1ccccc1O
Potency [1]: 19.6 µM (active) | Potency [6]: 22 µM (active) | Potency [2]: 49.2 µM (active) | Potency [3]: 61.4 µM (active) | Potency [7]: 68.9 µM (active) | Potency [4]: 43.9 µM (active) | Potency [5]: 39.1 µM (active)

CCC(C)c1cc([N+](=O)[O-])cc([N+](=O)[O-])c1OC(=O)OC(C)C (centres undefined)
Potency [1]: 54.9 µM (active) | Potency [6]: 34.7 µM (active) | Potency [2]: 34.7 µM (active) | Potency [3]: 61.1 µM (active) | Potency [7]: 19.3 µM (active) | Potency [4]: inactive

COc1cc(C(C)C)c2c(c1)S(=O)(=O)N(COc1cc(=O)n3cccc(OCCN4CCCCC4)c3n1)C2=O
Potency [1]: inactive | Potency [6]: inactive | Potency [2]: inactive | activity, negative = cytotoxicity [3]: -0.0922% [at 19 µM] | activity change, negative = inhibition [7]: -4.73% [at 19 µM] | activation [8]: 7.65% [at 15.8 µM] | activity change, negative = cytotoxicity [5]: -5.15% [at 15.8 µM]

CSc1c(Cl)c(Cl)c(Cl)c(Cl)c1Cl
Potency [6]: inactive | Potency [2]: 54.6 µM (active) | Potency [3]: inactive | Potency [7]: inactive | Potency [5]: 43.4 µM (active)

CCN=C1C=CC(=C(c2ccc(N(CC)CC)cc2)c2ccc(N(CC)CC)cc2)c2ccccc21
Potency [1]: 4.87 µM (active) | Potency [6]: 19.4 µM (active) | Potency [2]: 38.7 µM (active) | Potency [3]: 6.82 µM (active) | Potency [7]: 2.71 µM (active) | Potency [4]: 38.7 µM (active) | Potency [5]: 15.4 µM (active)

Brc1ccccc1-c1ccccc1
Potency [1]: inactive | Potency [2]: 41.3 µM (active) | Potency [7]: inactive | Potency [4]: inactive | Potency [9]: inactive

C[C@@]12C(=O)OC(=O)[C@]1(C)C1CCC2O1
Potency [2]: inactive | Potency [3]: 4.22 µM (active) | Potency [7]: 4.22 µM (active) | Potency [5]: inactive

CN1[C@@H]2CC[C@@H]1CC(OC(=O)C(CO)c1ccccc1)C2 (some centres undefined)
Potency [2]: inactive | Potency [3]: inactive | Potency [4]: inactive | Potency [8]: inactive | Potency [9]: inactive

C1CC(COCC2CO2)CCC1COCC1CO1 (centres undefined)
Potency [1]: inactive | Potency [2]: inactive | Potency [3]: inactive | Potency [4]: inactive | Potency [5]: inactive

CCOC(=O)[C@@](C)(N)Cc1ccc(O)c(O)c1
Potency [1]: inactive | Potency [6]: inactive | Potency [2]: inactive | Potency [3]: inactive | Potency [8]: inactive | Potency [5]: inactive

SCCCCCCCCS
Potency [1]: inactive | Potency [6]: inactive | Potency [2]: 34.7 µM (active) | Potency [7]: inactive | Potency [4]: inactive | Potency [8]: inactive | Potency [9]: inactive | Potency [5]: inactive

CC=O
Potency [1]: 22.9 µM (active) | Potency [6]: 57.5 µM (active) | Potency [2]: 16.2 µM (active) | Potency [3]: 63.9 µM (active) | Potency [7]: 2.02 µM (active) | Potency [5]: 14.4 µM (active)

CCCCCCCCCCCCCCNCCO
Potency [1]: inactive | Potency [6]: inactive | Potency [2]: 23.9 µM (active) | Potency [3]: 26.6 µM (active) | Potency [7]: inactive | Potency [8]: inactive | Potency [9]: inactive

CCCCCCOc1cc(C)c(O)c(C)c1C
Potency [1]: 39.4 µM (active) | Potency [6]: 35.1 µM (active) | Potency [2]: 55.6 µM (active) | Potency [3]: 61.9 µM (active) | Potency [7]: 49.2 µM (active) | Potency [4]: 44.2 µM (active) | Potency [5]: 35.1 µM (active)

c1ccc(Sc2ccccc2)cc1
Potency [1]: 49 µM (active) | Potency [6]: inactive | Potency [2]: 43.6 µM (active) | Potency [3]: inactive | Potency [7]: inactive | Potency [4]: inactive

C=CCCCCCCC=C
Potency [1]: 49.1 µM (active) | Potency [6]: inactive | Potency [2]: 55.1 µM (active) | Potency [3]: inactive | Potency [4]: inactive | Potency [8]: inactive

CC1CCCNC1 (centres undefined)
Potency [1]: 47.9 µM (active) | Potency [6]: inactive | Potency [2]: inactive | Potency [3]: inactive | Potency [7]: inactive | Potency [4]: inactive

O=C(O)CCn1c2c(c3ccccc31)C[C@H](NS(=O)(=O)c1ccc(F)cc1)CC2
Potency [1]: inactive | Potency [6]: inactive | Potency [2]: inactive | Potency [3]: inactive | Potency [4]: inactive | Potency [5]: inactive

C=C1C(C)(C)[C@@]2(Cl)C(Cl)[C@]1(Cl)C(Cl)(Cl)C2(Cl)Cl (some centres undefined)
Potency [1]: 38.2 µM (active) | Potency [2]: 48.1 µM (active) | Potency [3]: 67.3 µM (active) | Potency [7]: 47.7 µM (active) | Potency [4]: 48.1 µM (active) | Potency [5]: 19.1 µM (active)

CC(C)c1cccc(C(C)C)c1N1C(=O)c2ccc(O)cc2C1=O
Potency [1]: 43.6 µM (active) | Potency [6]: 49 µM (active) | Potency [2]: inactive | Potency [3]: 27.3 µM (active)

COc1cc(C=C2CCC/C(=C\c3ccc(O)c(OC)c3)C2=O)ccc1O
Potency [2]: inactive | Potency [3]: 29.8 µM (active) | Potency [4]: 26.8 µM (active)

O=C1c2c(O)ccc([N+](=O)[O-])c2C(=O)c2c([N+](=O)[O-])ccc(O)c21
Potency [1]: 10.9 µM (active) | Potency [6]: 9.68 µM (active) | Potency [2]: 24.3 µM (active) | Potency [3]: 27.1 µM (active) | Potency [7]: 24.1 µM (active) | Potency [5]: 17.2 µM (active)

C=CC(=O)OCCN(CC)CC
Potency [3]: inactive | Potency [7]: inactive | Potency [4]: inactive | Potency [8]: inactive | Potency [9]: inactive | Potency [5]: inactive
